Data taken from PMC5540273 (PLoS ONE, 2017).

system: STK16; conditions: concentration: 1 μM, replicates: in singlicate; n = 1
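Note: KINOMEscan kinase panel screen.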

Compound	%Inh [%]
CC(C)c1nc(-c2cccc(NS(=O)(=O)c3c(F)cccc3F)c2F)c(-c2ccnc(Nc3ccc(N4CCOCC4)nc3)n2)s1 [GSK2008607]	46
C[C@@H]1CC[C@@H](C(=O)Nc2ccccc2)CN1c1cc(-c2ccc3c(N)n[nH]c3c2)nc(N)n1 [GSK2286062]	8
COc1ccc(CNC(=O)NC2CCN(c3ccnc(Nc4ccc(F)cc4)n3)CC2)cc1 [GSK1379788]	9

system: STK33; conditions: concentration: 1 μM, replicates: in singlicate; n = 1

Compound	%Inh [%]
c1ccc(Oc2ccc(Nc3ccnc4cc(-c5ccc(CNCCN6CCOCC6)o5)ccc34)cc2)nc1 [GW567145]	21
Cn1cc(-c2[nH]c3cc(NC(=O)[C@H](N)C4CCCCC4)cc4c3c2C=NNC4=O)cn1	37
O=C(Nc1cccc(-c2nn3ccccc3c2-c2ccnc(Nc3cccc(F)c3)n2)c1)c1c(F)ccc(F)c1Cl [GSK357952]	10
Cc1ccc(C)c(NC(=O)NC2CCN(c3ccnc(Nc4ccc(F)cc4)n3)C2)c1 (stereo not drawn) [GSK1379720]	0
O=C(Nc1n[nH]c2cc(-c3ccoc3)ccc12)C1CC1 [SB-738481]	0
COc1cccc(C(=O)Nc2cccc(Oc3ccc4nc(NC(=O)C5CC5)cn4n3)c2)c1	10
Cc1ccc(S(=O)(=O)Nc2ccc(Nc3nccc(Nc4cccc5[nH]ncc45)n3)cc2)cc1 [GSK581271]	0
CN(C)Cc1ccc(-c2ccc3c(Nc4ccc(Oc5ccccn5)cc4)ccnc3c2)o1 [GW567148]	55
Nc1ncc(-c2ccc3nccc(-c4ccncc4)c3c2)cc1S(=O)(=O)N1CCOCC1 [GSK1627798]	0
